Screening data from PubChem BioAssay.
Tb PYK inh = T. brucei pyruvate kinase inhibition; TbPYK enzyme, Kinase-Glo Plus ATP luminescence, 45 min; 410,000 compounds, 0.12% hits; Potency, µM (highest dose often 76.8 µM), usual class: inhibitors; Q57TT1; active = well fitted curve in the direction sought with a large enough effect; inconclusive = small, poorly fitted or top-dose-only effect, or another doubt; inactive = no such curve, though single readings can be large; an effect the other way counts as inactive or inconclusive; also: nearly all actives have a fitted effect of over 50% in size
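Enzyme and substrate buffer are dispensed first and compound is pin-transferred. ADP at 130 uM final then starts the reaction, which runs 45 min at room temperature. Detection reagent is added for 10 min before luminescence is imaged.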
LmPK inh = blocks Leishmania mexicana pyruvate kinase activity | AID 1721 | 290,000 compounds, 0.37% hits | purified LmPK, Kinase-Glo ATP luminescence, 1 h | Potency, µM (top dose mostly 57.5 µM), usual class: inhibitors; active = well fitted curve in the direction sought with a large enough effect; inconclusive = small, poorly fitted or top-dose-only effect, or another doubt; inactive = no such curve, though single readings can be large; an effect the other way counts as inactive or inconclusive
Target sequence (Q27686 whole entry, looked up): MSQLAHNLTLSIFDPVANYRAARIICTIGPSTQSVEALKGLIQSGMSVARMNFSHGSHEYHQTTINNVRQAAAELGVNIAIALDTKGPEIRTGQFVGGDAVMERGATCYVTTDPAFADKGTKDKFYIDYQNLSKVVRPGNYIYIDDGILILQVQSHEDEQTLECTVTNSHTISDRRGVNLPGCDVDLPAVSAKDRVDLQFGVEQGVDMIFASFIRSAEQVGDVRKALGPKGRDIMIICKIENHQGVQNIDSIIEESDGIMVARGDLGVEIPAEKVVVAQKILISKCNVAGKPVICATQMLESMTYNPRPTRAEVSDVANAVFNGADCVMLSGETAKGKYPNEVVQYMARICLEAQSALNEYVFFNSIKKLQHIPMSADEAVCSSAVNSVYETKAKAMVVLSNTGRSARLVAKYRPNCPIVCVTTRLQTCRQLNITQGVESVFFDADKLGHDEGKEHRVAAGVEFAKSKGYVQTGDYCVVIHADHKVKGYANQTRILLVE
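Screened at intermediate enzyme activity to detect both inhibitors and activators: LmPK at 0.1 nM, with a 0.5 nM enzyme column as activation reference. PEP 0.5 mM, ADP 0.1 mM; ATP detected by luminescence after 1 h.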
NS1 inh = inhibitors of influenza NS1 protein function. Potency, µM (top dose mostly 46.1 µM). 270,000 compounds, 0.4% hits. AID 2326; also: actives are rising curves; nearly all actives have a fitted effect of over 50% in size
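A cell-based growth assay was used: compounds that relieve NS1-induced slow growth of budding yeast raise OD600. Assay medium was yeast nitrogen base with ammonium sulphate and -URA supplement, pH 6.0, with 2% galactose.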
SARS PLpro yeast = SARS-CoV PLP inhibition in yeast. S. cerevisiae expressing SARS-CoV PLpro, growth rescue. Potency, µM (highest dose often 32.9 µM), most hits filed as activators. 330,000 compounds, 0.19% hits. AID 485353; also: nearly all actives have a fitted effect of over 55% in size
Cycloheximide cs = counter-screen for Shiga toxin inhibitors: cycloheximide protein synthesis inhibition; 300,000 compounds, 12% hits; cell reporter, cycloheximide protein synthesis inhibition counterscreen; AID 2314; max response, %; in the data active = max response mostly above about 13%, no sharp cut-off; inactive = mostly below about 14%; also: read at 38.3 µM for the half of the compounds with a filed dose
Shiga inhibitor = inhibitors of Shiga toxin in Vero cells | Vero cells, Shiga toxin protein synthesis inhibition reporter | inhibition, % at 38.7 µM | 290,000 compounds, 9.2% hits; in the data active = inhibition mostly above about 28%, no sharp cut-off; inactive = mostly below about 43%
Numbers stand for hits; 0 = inactive; ? = inconclusive; - = not tested or not shown; + = active, no number; [ ] = remark or other dose. The full list was thinned out, with hits kept by preference. Unless noted, calls follow the shape of the full dose curve.

SMILES	Tb PYK inh	LmPK inh	NS1 inh	SARS PLpro yeast	Cycloheximide cs	Shiga inhibitor
Cc1ccsc1C(=O)N1CCN(S(=O)(=O)c2cccc(F)c2)CC1	0	-	-	0	-	-
Clc1ccc2nnnc(-c3ccccc3)c2c1	0	0	0	0	52.1	97.8
Cc1ccc(-c2cn3nc(C)c(C)nc3n2)cc1	0	?	0	0	24	32
COc1ccc(C(=O)N[C@H](C(=O)Nc2ccc(OC)nc2)C(C)C)cc1	0	0	0	0	15	0
Cc1noc(C)c1-c1ccc2ncnc(NCc3ccccc3Cl)c2c1	-	-	-	-	0	0
Cc1cc(=O)oc(C)c1C(=O)OCC(=O)c1ccc2ccccc2c1	0	0	0	0	29.7	52.2
CCOc1ccc(Br)cc1C(=O)N/N=C/c1c[nH]c2ccccc12	0	0	0	0	0	0
Cc1cccc2c(=O)c(C(=O)NCCc3ccccc3)c[nH]c12	0	0	0	0	0	-
COc1cc(OC)c(NC(=O)c2c(C)nn(-c3ccc(C)cc3)c2-n2cccc2)cc1Cl	0	-	-	-	-	-
CS(=O)(=O)c1ccc2nc(NC(=O)c3cc([N+](=O)[O-])cc([N+](=O)[O-])c3)sc2c1	0	0	0	0	0	-
O=C1C(Cl)=C(NCCCN2CCOCC2)C(=O)c2ccccc21	0	-	-	-	-	-
COc1ccc(-n2ncc3c(NCc4ccco4)ncnc32)cc1	0	0	0	0	39	90
Cc1ccc(C(=O)Nc2cccc(OCc3cc(=O)n4c5c(sc4n3)CCCC5)c2)cc1	0	-	-	-	-	-
COc1ccc(CC(=O)Oc2ccc(C)cc2Br)cc1OC	0	0	0	0	0	0
COc1ccc2c(c1)CCc1c(C(=O)NCc3ccc(F)cc3)noc1-2	0	0	?	0	0	0
COc1c(C(=O)Nc2nccs2)ccc2ccccc12	0	0	0	0	38	93
Cc1ccc(O)c(-c2cc(-c3cccc(Br)c3)n[nH]2)c1	0	0	0	0	45	98
CN(CC(=O)Nc1cccnc1)S(=O)(=O)c1ccc(Br)cc1	0	0	0	0	0	0
O=C(CN(Cc1ccco1)S(=O)(=O)c1ccccc1)N/N=C/c1cccc(O)c1	0	0	0	0	0	48
O=C(CSc1ccc(F)cc1)Nc1ccc(Br)cc1	0	0	0	0	46.9	67.0
CCOC(=O)Cn1c(=O)n(CC2CCCO2)c2nc(-c3ccccc3)nc(C(N)=O)c21 (configuration not stated)	0	-	-	-	-	-
COc1cc(C(=O)NC2=NCCS2)cc(OC)c1OC	0	0	0	0[6.58 µM]	0	0
O=C(Nc1cc(Cl)c(Cl)cc1Cl)c1cccnc1	0	0	0	0	0	0
COc1ccc(/C=N/NC(=O)c2ccco2)cc1Cn1nc(C)cc1C	0	0	0	0	34	67
COc1cc(SC)ccc1C(=O)Nc1ccncc1	0	0	0	0	33	0
SMILES	Tb PYK inh	LmPK inh	NS1 inh	SARS PLpro yeast	Cycloheximide cs	Shiga inhibitor
CS(=O)(=O)c1ccc(Cl)c(C(=O)Nc2ccc3nc(N4CCOCC4)sc3c2)c1	0	-	-	0	-	-
CCc1ccc(CNC(=O)CCc2nnc(Cc3cccc(C(F)(F)F)c3)o2)nc1	0	0	0	0	0	0
Cc1ccc(Nc2nc3ccccc3n3nnnc23)cc1	0	0	0	0	25.6	71.5
COc1ccc2[nH]c(C)c(CCN(Cc3cccs3)C(=S)Nc3ccc(F)cc3)c2c1	0	0	?	0	0	0
Cc1ccc(S(=O)(=O)N=N/C=C2\C=CC=CN2O)cc1	0	-	-	-	-	-
CN(C)/N=C/C=C1\CCC/C(=C\c2ccc(F)c(F)c2)C1=O	0	0	0	0	86.6	+
CCN(CCn1cccn1)C(=O)CCc1nnc(-c2ccc3c(c2)OCO3)o1	0	0	0	0	0	0
COc1ccc(NC(=O)N2c3ccc(OC)cc3C(C)=CC2(C)C)cc1	0	0	0	0	0	0
COc1cccc(/C=N/NC(=O)c2cccs2)c1	0	0	0	0	47.0	127.0
Cc1ccc(-n2ncc3c(NCCCc4ccccc4)ncnc32)cc1	0	-	-	-	-	-
COc1ccc2nc(/N=C(\N)NC(=O)C(C)(C)C)nc(C)c2c1	0	0	0	0	30	42
CCC(=O)N1CCc2cc(Br)cc(S(=O)(=O)N3CCCC(C(=O)Nc4cccc(F)c4)C3)c21 (configuration not stated)	0	-	-	-	-	-
O=C1CN(CC(=O)N2CCCCC2)c2ccccc2O1	0	0	0	0	23.6	0
Cc1ccc[n+](-c2[nH]c(=O)sc2/C=N/N=C(\[O-])c2cccnc2)c1	0	0	0	0	0	0
Cc1ccc(C2CCN(C(=O)Nc3ccc(Cl)c(Cl)c3)C2)cc1 (configuration not stated)	0	-	-	-	-	-
CNS(=O)(=O)c1ccc2nc(NC(=O)/C=C/c3ccco3)sc2c1	0	0	-	0	0	0
COc1ccc(NC(=O)C2=C(C)C(=O)OC23CCN(C(C)C)CC3)cc1Cl	0	-	-	-	-	-
O=C(COC(=O)c1n[nH]c2ccccc12)Nc1cccc(S(=O)(=O)N2CCOCC2)c1	0	0	-	0	0	0
CSc1nc2c(cc1C#N)CCC2	0	0	0	0	0	0
CCCc1[nH]nc2c1C(c1ccc(OCCN3CCOCC3)c(OC)c1)C(C#N)=C(N)O2 (configuration not stated)	0	0	0	0	49	54
Cc1cc(C)nc(N/N=C/c2cc(Br)ccc2O)n1	0	0	0	0	28	0
COc1ccc(C2=Nc3ccccc3OC2)cc1	0	0	0	0	46	99
CCc1ccc(NC(=O)c2ccc3c(=O)n4c(nc3c2)CCCCC4)cc1	0	0	0	0	37	47
CCOC(=O)c1cnc(SCc2nc(N)nc(Nc3ccc(C)cc3)n2)nc1N	0	0	0	0	13.2	0
Cn1c(SCc2ccccc2F)nc2cccnc21	0	0	0	0	28.3	117.2
OC(c1ccccc1)(c1ccccc1)c1nccn1-c1ccccc1	0	-	-	-	-	-
Cc1nnc(Sc2cc(C(=O)NCc3ccco3)c3ccccc3n2)s1	0	0	0	0	35	0
Cc1ccc(NC(=S)NC(=O)/C=C/c2ccco2)c(O)c1	0	0	0	0	60	0
CC(C)OC(=O)Cc1nc2sc(-c3ccccc3)cc2c(=O)[nH]1	0	0	0	0	61	69
